Source: PubChem (National Center for Advancing Translational Sciences (NCATS))
Shown is part of a subset that was picked to be rich in hits.
nsP2pro inh – Primary qHTS for inhibitors of NSP2Pro chikungunya virus (CHIKV) | Polyprotein P1234 (Chikungunya virus (strain S27-African prototype)), Q8JUX6 | Potency, µM (highest dose often 24.9 µM), for the others: at the top dose activity change, negative = inhibition, hits mostly inhibitors | FRET peptide cleavage, nsP2pro, fluorescence 1 h | 31,000 compounds, 1.1% hits; further: nearly all actives have a fitted effect of over 60% in size
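Recombinant nsP2pro (150 nM) was preincubated with compound 15 min at room temperature in 10 mM Tris-HCl pH 8.0, 0.01% Tween 20. Peptide 2 FRET substrate (2.5 uM) was then added and fluorescence read after 1 h. Seven-point series, up to 25 uM.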
nsP2 cell sec – Secondary cell base assay for inhibitors of NSP2Pro Chikungunya virus (CHIKV); Potency, µM (top dose mostly 51.1 µM), without a hit: top-dose activity change, negative = inhibition, usual class: inhibitors; AID 1964100, 2024; 450 compounds, 10% hits; shares compounds with nsP2pro inh; cell-based CHIKV nsP2 protease reporter assay; further: nearly all actives have a fitted effect of over 70% in size
CHIKV NSP2 FL – Selectivity profile for inhibitors of NSP2Pro chikungunya virus (CHIKV): Full length NSP2 enzyme counterscreen (CHIKV-NSP2). shares compounds with nsP2pro inh. Full-length CHIKV NSP2 protease enzymatic counterscreen. Potency, µM (series often up to 50.7 µM), for inactives: at the highest dose activity change, negative = inhibition, hits mostly inhibitors. 410 compounds, 39% hits. AID 1964101, 2024; further: nearly all actives have a fitted effect of over 65% in size
Furin counterscr – Selectivity profile for inhibitors of NSP2Pro chikungunya virus (CHIKV): Human furin counterscreen. shares compounds with nsP2pro inh. Potency, µM (top dose mostly 50.6 µM), without a hit: at the top dose activity change, negative = inhibition, hits mostly inhibitors. Recombinant human furin enzymatic counterscreen, fluorogenic substrate. 410 compounds, 6% hits
NS23 peptide cs – Selectivity profile for inhibitors of NSP2Pro chikungunya virus (CHIKV): Endogenous NS2/3 peptide Counterscreen; Potency, µM (titrated, usually from 51 µM), without a hit: top-dose activity change, negative = inhibition, usual class: inhibitors; Purified CHIKV nsP2 protease, endogenous NS2/3 peptide cleavage; 410 compounds, 34% hits; AID 1964103, 2024; shares compounds with nsP2pro inh; further: nearly all actives have a fitted effect of over 55% in size
Papain counter – Selectivity profile for inhibitors of NSP2Pro chikungunya virus (CHIKV): Papain Counterscreen; 410 compounds, 5% hits; purified papain protease activity, enzymatic inhibition; Potency, µM (doses to about 51 µM), inactives show at the top dose activity change, negative = inhibition, most hits filed as inhibitors; shares compounds with nsP2pro inh; AID 1964104, 2024
Target sequence (P00784 whole entry, looked up): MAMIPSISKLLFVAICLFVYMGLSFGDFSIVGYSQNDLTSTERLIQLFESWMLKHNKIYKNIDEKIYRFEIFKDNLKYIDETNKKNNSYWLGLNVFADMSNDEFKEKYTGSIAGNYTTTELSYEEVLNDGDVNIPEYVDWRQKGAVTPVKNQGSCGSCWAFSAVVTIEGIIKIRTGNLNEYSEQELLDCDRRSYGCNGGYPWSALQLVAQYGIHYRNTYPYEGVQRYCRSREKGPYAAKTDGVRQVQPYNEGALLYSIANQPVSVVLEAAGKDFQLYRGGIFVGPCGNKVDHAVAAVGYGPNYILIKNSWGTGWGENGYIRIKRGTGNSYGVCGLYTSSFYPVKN
nsP2pro conf qHTS – Confirmatory qHTS for inhibitors of NSP2Pro chikungunya virus (CHIKV); Potency, µM (top dose mostly 25.5 µM), for the others: at the highest dose activity change, negative = inhibition, most hits filed as inhibitors; CHIKV nsP2 protease enzymatic activity, qHTS; shares compounds with nsP2pro inh; 410 compounds, 43% hits; further: nearly all actives have a fitted effect of over 75% in size
HCV NS3 counter – Selectivity profile for inhibitors of NSP2Pro chikungunya virus (CHIKV): NS34A-HCV Counterscreen; shares compounds with nsP2pro inh; HCV NS3/4A protease biochemical counterscreen; Potency, µM (titrated, usually from 50.9 µM), usual class: inhibitors; 410 compounds, 20% hits; further: nearly all actives have a fitted effect of over 55% in size
An asterisk follows results filed as active; i = inactive; ? = inconclusive; ! = repeats disagree; [ ] = another dose, or the depositor's remark. The call rests on the fitted dose curve. On the % scale 0 is the no-effect control and ±100 the full control effect; potency means the concentration at half of the fitted maximal effect.

SMILES | nsP2pro inh | others
CCc1nc2c(cnn2-c2ccc(C)cc2)c(=O)n1Cc1ccccc1 | -19.0%
O=C1COc2ccc(-c3cccc(O)c3)nc2CN1Cc1ccc(C(F)(F)F)cc1 | i
CC(C)CN(Cc1cccnc1)C1CN(S(=O)(=O)Cc2ccccc2F)C1 | i
Cc1ccccc1CN1CCc2nc(N3CCN(c4ncccn4)CC3)ncc2C1 | 52.0%
COc1nccc(-c2nc(Nc3ccc(F)c(F)c3)c3ccccc3n2)c1Cl | i
O=C(Cc1cccn1-c1ccc(F)cc1)N1CCCCC1 | -20.2%
CC(=O)c1ccc(N2CCN(S(=O)(=O)c3cc4c(cc3Cl)NC(=O)C4)CC2)cc1 | i
Cc1ccc(CNC(=O)c2nc(SCc3ccccc3F)ncc2Cl)cc1 | 10.7µM* | nsP2 cell sec=44.8%;CHIKV NSP2 FL=-3.0%;Furin counterscr=-2.2%;NS23 peptide cs=7.7%;Papain counter=-3.2%;nsP2pro conf qHTS=7.4%;HCV NS3 counter=i
CCN1CCN(c2ncc3c(n2)CCN(Cc2sccc2C)C3)CC1 | 7.3% | nsP2 cell sec=?;CHIKV NSP2 FL=11.6µM*;Furin counterscr=-8.5%;NS23 peptide cs=?;Papain counter=-3.6%;nsP2pro conf qHTS=?;HCV NS3 counter=6.51µM*
CNc1nnc(-c2cccc3ccccc23)o1 | -1.9%
Cc1ccc(NC(=O)C(=O)NC2CC(C)(C)NC(C)(C)C2)cc1 | -4.8%
OCc1ccc(-c2ccc(-c3ccc(CO)s3)o2)s1 | 2.16µM* | nsP2 cell sec=-4.3%[17.6 µM];CHIKV NSP2 FL=4µM*;Furin counterscr=?;NS23 peptide cs=?;Papain counter=i;nsP2pro conf qHTS=3.1µM*;HCV NS3 counter=i
CC(C)=CCCC(C)=CCCC(C)=CCCC=C(C)CCC=C(C)CCC=C(C)C | -7.1%
Cc1ccc(C)c(N2CCN(c3ccc(NC(=O)c4cccs4)cc3C(=O)O)CC2)c1 | 5.62µM* | nsP2 cell sec=3.6%;CHIKV NSP2 FL=?;Furin counterscr=-22.6%;NS23 peptide cs=16.3µM*;Papain counter=6.7%;nsP2pro conf qHTS=7.98µM*;HCV NS3 counter=4.11µM*
Cc1ccc(NCCN(C)CCNc2ccnc3cc(Cl)ccc23)c2c(=O)c3ccccc3sc12 | 34.0%[10 µM]
CC1CCN(c2ccc(NC(=O)c3cccc(Cl)c3)cc2C(=O)O)CC1 | 4.47µM* | nsP2 cell sec=?;CHIKV NSP2 FL=-0.7%;Furin counterscr=?;NS23 peptide cs=0.461µM*;Papain counter=5.2%;nsP2pro conf qHTS=7.11µM*;HCV NS3 counter=3.26µM*
CC(C)=CCCC1(C)C=Cc2c(c(C)cc3c2[nH]c2ccccc23)O1 (stereo unspecified) | 0.1%
COc1c(O)cc2c(c1O)[C@H]1O[C@@H](CO)[C@H](O)[C@@H](O)[C@@H]1OC2=O | -10.1%
COc1ccc2oc(NC3=NC(c4[nH]ncc4Cl)C4=C(CCCC4=O)N3)nc2c1 (stereo unspecified) | i
O=S(=O)(Nc1ccc(O)c2ncccc12)c1ccccc1F | -29.1%
CC/C=C\C/C=C\C/C=C\C/C=C\C/C=C\CCCC(=O)O | ? | nsP2 cell sec=13.1%[100 µM];CHIKV NSP2 FL=6.68µM*;Furin counterscr=-10.8%[100 µM];NS23 peptide cs=?;Papain counter=33.5µM*;nsP2pro conf qHTS=8.19µM*;HCV NS3 counter=i
CCCCN(C)C(=O)Cn1nc(-c2ccc(C(C)=O)cc2)ccc1=O | -5.5%
C/C=C(\C)C(=O)OC1C2C3(C)CCC(OC4CC(OC)C(OC5OC(C)C(O)C(OC)C5O)C(C)O4)CC3CCC23OC32CCC(C(C)=O)C2(C)C1OC(=O)/C(C)=C/C (stereo unspecified) | 2.2%[5.1 µM]
O=S(=O)(Nc1cccn2nc(C3CC3)nc12)c1cccnc1 | ? | nsP2 cell sec=-16.3%
CN(Cc1cccs1)c1nc(-c2ccccc2C(F)(F)F)nc2ccccc12 | 4.3%
SMILES | nsP2pro inh | others
CCOc1ccc(C(=O)Nc2ccc(-c3nc4ccccc4[nH]3)cc2)cc1 | -10.3%
C/C=C/C=C/C=C/C(=O)O[C@@H]1C=C(CO)[C@](O)(CO)[C@@]2(C)CCCC(C)(C)[C@H]12 | -19.3%
Cn1nc(C2CCN(C(=O)NCc3ccccc3)CC2)c2c1CCOC2 | -4.2%
O=C(O)c1cccc(-n2cccc2/C=C2/C(=O)N(Cc3ccc(F)cc3)C(=O)N2Cc2ccc(F)cc2)c1 | i
C=C1CC[C@@]2(OC1)O[C@H]1CC3C4CC=C5C[C@@H](O[C@@H]6O[C@@H](C)[C@H](O)[C@@H](O)[C@H]6O)C[C@@H](O[C@@H]6O[C@H](C)[C@H](O)[C@H](O)[C@H]6O[C@@H]6O[C@@H](C)[C@H](O)[C@@H](O)[C@H]6O)[C@]5(C)C4CC[C@]3(C)[C@H]1[C@@H]2C (stereo partly specified) | 0.3%[5.1 µM]
Cc1cn2nc(C(=O)Nc3cccc(F)c3C)cc2c(N2CCCC2)n1 | 2.1%
CC1(C(=O)O)CC[C@]2(C(=O)OC3OC(CO)C(O)C(O)C3O)CC[C@]3(C)C(=CCC4[C@@]5(C)CC[C@H](OC6OCC(O)C(O)C6OC6OC(CO)C(O)C(O)C6O)C(C)(C)C5CC[C@]43C)C2C1 (stereo partly specified) | -1.6%[5.1 µM]
CCOc1ccc(C(=O)Oc2ccc(-c3nc4ccccc4[nH]3)cc2)cc1[N+](=O)[O-] | -0.2%
CC1=C2CC(=O)C(C)CC/C=C(\C)CC2(O)OC1=O (stereo unspecified) | -8.6%
CC(C)(C)c1ccnc(N[C@H]2CO[C@H]3[C@@H]2OC[C@@H]3NC(=O)c2ccco2)n1 | -8.2%[39.2 µM]
[2H]C([2H])([2H])C(CCC[C@@H](C)[C@H]1CC[C@H]2/C(=C/C=C3\C[C@@H](O)C[C@H](O)C3=C)CCC[C@]12C)C([2H])([2H])[2H] | -10.4%
CCCn1cc(NC(=O)C[C@H]2NC(=O)c3ccccc3NC2=O)c(C)n1 | 2.2%
CC1(C)CC[C@]2(C(=O)O[C@@H]3O[C@H](CO)[C@@H](O)[C@H](O)[C@H]3O)[C@H](O)C[C@]3(C)C(=CCC4[C@@]5(C)CC[C@H](O[C@@H]6OC[C@@H](O)[C@H](O)[C@H]6O)[C@@](C)(C(=O)O)C5CC[C@]43C)[C@@H]2C1 (stereo partly specified) | -8.4%[10 µM]
COc1cc(CO)ccc1O[C@@H]1O[C@H](CO)[C@@H](O)[C@H](O)[C@H]1O | -1.1%
